HT1080NT lethal – kills 2HG-producing HT-1080-NT fibrosarcoma cells; HT-1080-NT fibrosarcoma viability, CellTiter-Glo ATP luminescence, 48 h; Potency, µM (highest dose often 46.1 µM), inactives show top-dose activity, negative = less viability, usual class: cytotoxic; 1.6% of 360,000 active;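 note: NT is the 2HG producing partner of a matched IDH1 knockdown line; potency is the fitted concentration of half-maximal effect; 0% = DMSO-treated cells and -100% = media-only wells without cells; nearly all actives have a fitted effect of over 55% in size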
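Toxicity toward the 2HG-producing NT line was scored as %Activity, normalised to DMSO and no-cell wells, from CellTiter-Glo luminescence after 48 hours' treatment.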
HT1080 IDH1KD tx – HT-1080 IDH1 knockdown cell toxicity (counter line); HT-1080 IDH1 knockdown viability, ATP luminescence, 48 h; Potency, µM (doses to about 46.1 µM), for the others: top-dose activity, negative = toxicity, most hits filed as cytotoxic; 2% of 360,000 active;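 note: potency is the fitted concentration of half-maximal effect; 0% = DMSO wells and -100% = cell-free medium wells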
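% activity derives from luminescence (CellTiter-Glo), normalised to DMSO and no-cell wells. HT-1080-IDH1KD cells, 750/well, had 48 h compound exposure at 37 °C.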
IL-1B inflam inh – inhibitors of inflammasome signaling (IL-1 beta secretion). THP-1 LPS/ATP IL-1B secretion, AlphaLISA, 16 h; active compounds read low. activity change, % at 57.5 µM. 4.7% of 360,000 active. AID 743279; in the data active = activity change below about -50%; inconclusive = mostly about -30% to -49%
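THP-1 cells pretreated 1 hr with compounds (up to 57.5 uM final), then stimulated with LPS (250 ng/mL final) plus ATP (1.25 mM final); secreted IL-1B measured by AlphaLISA after 16 hr, decreased signal indicating inhibition.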
TDP1 cell noCPT – qHTS for Inhibitors of human tyrosyl-DNA phosphodiesterase 1 (TDP1): qHTS in cells in absence of CPT; DT40 Tdp1-/- hTDP1 cells, no CPT, ATP luminescence, 48 h; AID 686978, 2013; 15% of 420,000 active; Potency, µM (titrated, usually from 46.2 µM), for inactives: at the top dose activity change, negative = growth inhibition, most hits filed as inhibitors; note: potency is the fitted concentration of half-maximal effect; nearly all actives have a fitted effect of over 55% in size
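Seeded 400 DT40-hTDP1 cells/well (vehicle DMSO, no 20 nM CPT); pinned compounds; ≥48 hr at 37 °C; CellTiter-Glo luminescence as viability measure.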
DT40 TDP1 CPT – DT40-hTDP1 cell growth loss with CPT; chicken DT40 Tdp1-/-;hTDP1 cells + 20 nM CPT, ATP luminescence, 48 h; Potency, µM (series often up to 46.2 µM), for inactives: top-dose activity change, negative = growth inhibition, usual class: inhibitors; 12% of 420,000 active; note: potency is the fitted concentration of half-maximal effect; nearly all actives have a fitted effect of over 55% in size
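Cell growth measured by CellTiter-Glo luminescence after a minimum 48 h, 37 C compound exposure with 20 nM CPT in Tdp1-knockout DT40 cells stably expressing hTDP1, seeded 400/well; qHTS titration format.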
An asterisk follows results filed as active; i = inactive; ? = inconclusive; . = no result given; [ ] = remark or other dose. Compounds with a hit are over-represented: about 19% of the library has one in this group of screens. Unless noted, calls come from the whole dose curve; as a rule, active = well fitted curve in the direction sought with a large enough effect; inconclusive = small, poorly fitted or top-dose-only effect, or another doubt; inactive = no such curve, though single readings can be large; an effect the other way counts as inactive or inconclusive. Unless noted, % is set by controls: 0 for no effect and ±100 for the full control effect.

SMILES	HT1080NT lethal	HT1080 IDH1KD tx	IL-1B inflam inh	TDP1 cell noCPT	DT40 TDP1 CPT
Cc1c(CN(C)C(=O)CSc2nc(-c3ccco3)cc(C(F)(F)F)n2)cnn1C	10%	-1%	-12	-13%	?
Cc1oc2c(O)c(O)ccc2c(=O)c1-c1cnn(-c2ccccc2)c1	?	?	84	18µM*	?
CCC(=O)N1CCN(c2ccc(NC(=O)c3ccco3)cc2Cl)CC1	11%	12%	i	-10%	8%
CCOC(=O)c1c(C)nc2c(c1-c1ccc(OC)c(OC)c1)C(=O)c1ccccc1-2	-7%	6%	1	?	23µM*
COC(=O)c1cc(=O)nc(NN=Cc2ccc(C)cc2)s1	19%	19%	32	-18%	-17%
CCOC(=O)c1cnc(-n2nc(C)cc2C)nc1N(CC)CC	?	1.6µM*	-5	16µM*	23µM*
Cc1ccc(SCCC(=O)N2CCCC2)cc1	2%	7%[9.24 µM]	-17	-11%	-3%
O=C(c1cc(C(F)(F)F)cc(C(F)(F)F)c1)N1CCC2(CC1)CCN(c1ccncc1)CC2	.	.	.	18µM*	26µM*
Cn1c(-c2ccc(F)cc2)cnc1NCc1cccc(F)c1	6%	?	-12	18µM*	?
CCCn1c(SCC(=O)Nc2nc3c(s2)CCCC3)nc2c1c(=O)n(C)c(=O)n2C	-1%	2%	16	15µM*	12µM*
CC(C)c1onc(C(=O)NCc2ccccc2)c1[N+](=O)[O-]	-8%	-18%	-9	21µM*	16µM*
CCOc1cc(-c2cc(-c3ccc(C)o3)nc(N)c2C#N)ccc1O	?	?	-17	16µM*	16µM*
O=C(CSc1nnc2ccccn12)Nc1cccc(-c2nc3ccccc3s2)c1	12%	9%	25	-30%	-24%
C=CCn1c(=O)c(C(=O)Nc2cc(C)ccn2)c(O)c2ccccc21	?	22%	0	26µM*	29µM*
Cn1c(C(=O)NCc2ccccn2)cc2c(=O)n(C)c3ccccc3c21	4%	-5%	-28	?	0.58µM*
CC(C)CC(=O)CN1C(=O)C2(OCCO2)c2ccccc21	5%	11%	0	-15%	0%
Cc1ccc(NC(=O)c2ccc(Cl)cc2Cl)cc1O	-6%	-2%	-15	-24%	?
CCCCC(=O)NC(c1ccco1)c1cc(Cl)c2cccnc2c1O (stereo unspecified)	?	9.2µM*	92	16µM*	?
Cc1cc(C)c2c(CC(=O)NNC(=O)c3ccccc3)coc2c1	0%	0%	-22	8%	5%
CN(C(=O)COc1cccc(C#N)c1)C1CCS(=O)(=O)C1 (stereo unspecified)	-3%	-2%	-16	-7%	3%
Cc1cc(C)c(Cn2c3ccccc3c3cnn(CC(=O)NCc4cccs4)c(=O)c32)c(C)c1	.	.	.	21µM*	15µM*
CCOc1ccc(NCc2cccn2-c2nnc(N3CCC(C(=O)NCCCN4C(C)CCCC4C)CC3)s2)cc1 (stereo unspecified)	?	?	-7	?	?
COc1ccc(CNC(=O)Cc2csc3nc(-c4ccc(F)cc4)cn23)cc1	.	.	.	?	21µM*
Cc1[nH]c(-c2ccco2)nc1C(=O)O	2%	0%	-4	-15%	-17%
COc1c(OC)c(O)c2c(=O)c(O)c(-c3ccccc3)oc2c1OC	?	-24%	?	-29%	-19%
SMILES	HT1080NT lethal	HT1080 IDH1KD tx	IL-1B inflam inh	TDP1 cell noCPT	DT40 TDP1 CPT
Brc1ccc(-c2nc3ccc(Br)cn3c2Cc2ccccc2)cc1	?	?	-16	21µM*	?
Cc1cccc(NC(=O)c2ccc([N+](=O)[O-])cc2Cl)n1	13%	16%	-4	?	?
CCOC(=O)N1CCN(C(=O)COC(=O)CNC(=O)c2ccc(OCC)c(OCC)c2)CC1	17%	15%	0	-7%	-9%
CCOc1ccccc1NC(=O)CCNS(=O)(=O)c1cccc2nonc12	1%	10%	1	-20%	-3%
CCC/C(C(=O)NCCO)=C1/c2ccccc2C(=O)N1c1ccccc1	?	0%	29	?	1%
CCCCNC(=O)C1CCN(c2nc3ccccc3nc2C(F)(F)F)CC1	.	.	.	?	16µM*
CCOC(=O)c1[nH]cnc1C(=O)Nc1ccccc1	23%	15%	0	-1%	5%
O=C(OCc1nc(-c2ccccc2Cl)no1)c1ccco1	6%	0%	6	8%	-3%
O=C(O)COc1ccc(/C=C/C(=O)c2ccc3ccccc3c2)cc1	?	?	-99*	0%	15%
Cn1c(=O)cc(SCC(=O)NCc2ccc(F)cc2)c2cc(Cl)ccc21	.	.	.	13µM*	7.3µM*
COc1cc(OC)cc(C(=O)Nc2ccc(Nc3ccccc3)cc2)c1	-9%	-10%	-24	?	21µM*
NC(=NC(=O)c1ccccc1)N1CCN(C(c2ccccc2)c2ccccc2)CC1	21%	13%	-26	?	21µM*
O=S(=O)(c1cnc(Cl)c(Cl)c1)N1CCc2ccccc21	?	-18%	-65*	16µM*	?
C[Si](C)(C)O[Si](C)(C)C	.	.	.	4%	-2%
CCS(=O)(=O)c1cccc(C(=O)N2CCN(c3nc4c(C)ccc(Cl)c4s3)CC2)c1	.	.	.	?	16µM*
Cc1ccc(C)c(S(=O)(=O)NCCCN2CCOCC2)c1	8%	20%	4	13%	30%
CCCNC(=O)c1cc(C2CCCCN2C(=O)c2cc(OC)c(C)c(OC)c2)on1 (stereo unspecified)	14%	-2%	23	?	21µM*
O=C(Nc1cc(Cl)ccc1Cl)C1(c2cccs2)CCOCC1	.	.	.	21µM*	16µM*
CC(C)(C)c1ccc(OCc2ccc(C(=O)N3CCOCC3)o2)cc1	?	?	36	26µM*	?

Screening results: PubChem BioAssay, National Center for Advancing Translational Sciences (NCATS)
